ZTA DNA inh – ZTA (EBV) inhibition in EBNA-1 counter-screen | 320,000 compounds, 0.15% hits | inhibition, % at 11 µM | ZTA-DNA binding, fluorescence polarization; in the data active = inhibition above about 33%
Target sequence (P03206 whole entry, looked up): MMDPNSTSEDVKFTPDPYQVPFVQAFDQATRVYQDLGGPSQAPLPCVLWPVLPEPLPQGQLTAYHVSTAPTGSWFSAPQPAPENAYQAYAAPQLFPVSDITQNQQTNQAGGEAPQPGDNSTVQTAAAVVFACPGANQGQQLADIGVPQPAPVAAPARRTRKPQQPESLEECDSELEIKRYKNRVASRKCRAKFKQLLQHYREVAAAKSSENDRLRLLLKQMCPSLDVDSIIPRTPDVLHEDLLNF
EBNA-1 inh – blocks EBNA-1 binding to DNA; EBNA-1 DNA binding, fluorescence polarization; AID 1950; inhibition, % at 14.8 µM; 300,000 compounds, 0.34% hits; in the data active = inhibition above about 28%
PAFAH1B2 FP inh – blocks human PAF acetylhydrolase 1b catalytic subunit 2. P68402. recombinant PAFAH1B2, FP-rhodamine activity probe, fluorescence polarization. inhibition, % at 3.39 µM. 340,000 compounds, 1.2% hits;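 active = inhibition above the mean of all tested compounds plus 3 SD, cut at about 24% in these data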;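 also: 0% = enzyme with DMSO and 100% = wells lacking PAFAH1B2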
Target sequence (P68402 whole entry, looked up): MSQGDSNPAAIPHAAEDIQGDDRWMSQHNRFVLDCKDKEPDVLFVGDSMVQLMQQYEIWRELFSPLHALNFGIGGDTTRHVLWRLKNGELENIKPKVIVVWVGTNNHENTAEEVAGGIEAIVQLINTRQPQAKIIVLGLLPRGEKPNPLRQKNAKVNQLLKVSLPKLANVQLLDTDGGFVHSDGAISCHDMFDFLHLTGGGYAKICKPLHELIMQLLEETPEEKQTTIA
pPAFAH FP inh – inhibitors of human plasma PAF acetylhydrolase (pPAFAH); Q13093; recombinant pPAFAH, FP-rhodamine probe fluorescence polarization; inhibition, % at 3.39 µM; 330,000 compounds, 1.5% hits; AID 463082;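 active = inhibition above the mean inhibition across the screen plus 3 SD, cut at about 25% in these data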;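 also: inhibitors block binding of the rhodamine activity-based probe so polarization drops; 0% = enzyme with DMSO and 100% = wells lacking pPAFAH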
PAFAH1B3 FP inh – inhibitors of human PAFAH1B3. Q15102. 340,000 compounds, 0.28% hits. inhibition, % at 3.39 µM. AID 492972. recombinant PAFAH1B3, FP-rhodamine probe, fluorescence polarization;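 active = inhibition above the screen-wide average of all tested compounds plus 3 SD, cut at about 25% in these data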;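 also: 0% = enzyme with DMSO only and 100% = wells lacking PAFAH1B3 protein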
PAFAH2 inh – inhibitors of human PAFAH2. recombinant PAFAH2, FP-rhodamine activity probe, fluorescence polarization. inhibition, % at 3.39 µM. 340,000 compounds, 0.99% hits. AID 492956;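 active = inhibition above the mean over all tested compounds plus 3 SD, cut at about 30% in these data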;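 also: inhibitors block probe labeling of enzyme so polarization drops; 0% = enzyme with DMSO and 100% = wells lacking PAFAH2 protein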
Zta DNA confirm – EBV ZTA DNA binding inhibition, confirmation; Zta-ZRE DNA binding, fluorescence polarization; 320 compounds, 30% hits; inhibition, % at 11.1 µM; shares compounds with ZTA DNA inh; AID 2361;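 active = mean inhibition across triplicate runs above the hit threshold derived for the original primary screen, cut at about 33% in these data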;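 also: 0% = Zta with DMSO and 100% = wells lacking Zta protein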
EBNA1 counter – blocks EBNA-1 DNA binding in ZTA counter-screen; fluorescence polarization; 320 tested, under 10 active; inhibition, % at 14.8 µM; AID 2362; shares compounds with ZTA DNA inh; call rule not given here
pPAFAH confirm – confirmation of human plasma PAF acetylhydrolase (pPAFAH) inhibitors. shares compounds with pPAFAH FP inh. recombinant pPAFAH, FP-Rh probe fluorescence polarization. inhibition, % at 3.39 µM. 2,300 compounds, 72% hits. AID 463230;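 active = mean inhibition of the triplicate above the hit cutoff set for the earlier primary screen, cut at about 25% in these data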;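 also: 0% = enzyme with DMSO and 100% = wells lacking pPAFAH enzyme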
An asterisk follows results filed as active; x = not tested or not shown. This is a sample that favours compounds with a hit; in the whole collection about 2.9% have one here.

SMILES | ZTA DNA inh | EBNA-1 inh | PAFAH1B2 FP inh | pPAFAH FP inh | PAFAH1B3 FP inh | PAFAH2 inh | Zta DNA confirm | EBNA1 counter | pPAFAH confirm
CCCCn1c(N)c(N(CC(C)C)C(=O)c2cc3c(s2)CCCCC3)c(=O)[nH]c1=O | -11 | 11 | 0 | 4 | 3 | 2 | x | x | x
CCOC(=O)c1c(C)n(C)c2ccc(OC)c(NC(=O)CN3CCC(C(=O)OCC)CC3)c12 | 3 | -16 | 1 | 1 | 8 | 3 | x | x | x
CCN=c1scc(C)n1/N=C/c1cc(Br)c(O)c(Br)c1 | -7 | 8 | 14 | 41* | 20 | 19 | x | x | 25*
CC(C)=C1C(=O)NN(c2ccc(C)c(Cl)c2)C1=O | -9 | -7 | 10 | 59* | 0 | 18 | x | x | 6
O=C(c1cc(S(=O)(=O)N2CCOCC2)c(Cl)cc1Cl)N1CCCCC1CO (centres undefined) | -12 | -6 | 0 | 47* | 0 | -5 | x | x | 3
Cc1nc(Nc2cnc(/C=C/c3cc(C(=O)Nc4cccc(C(F)(F)F)c4)ccc3C)cn2)cc(N2CCNCC2)n1 | 45* | 15 | x | 1 | x | x | 25 | 18 | x
CC1=C([N+](=O)[O-])C(c2cccc(Br)c2)C2=C(N1)c1ccccc1C2=O (centres undefined) | 17 | 4 | 6 | 38* | 3 | 5 | x | x | 26*
O=C1NC(=O)/C(=C/c2ccc(-c3cc(C(=O)O)ccc3Cl)o2)S1 | 12 | 6 | 8 | 18 | 19 | 3 | x | x | x
O=C(c1ccc(NS(=O)(=O)c2cccc(C(F)(F)F)c2)cc1)N1CCCC1 | x | x | 3 | x | 0 | 1 | x | x | x
Cc1ccc(C(=O)O)cc1N1C(=O)c2cccc3c([N+](=O)[O-])ccc(c23)C1=O | 39* | 9 | 15 | 36* | 41* | 36* | 35* | 0 | 9
CC(=O)Nc1ccc(N2CCN(C(=O)c3cccs3)CC2)cc1 | 9 | 4 | 1 | 3 | 4 | -11 | x | x | x
O=C(NCC1CCCO1)c1cc2ccccc2o1 (centres undefined) | -1 | 2 | 3 | 0 | 0 | 4 | x | x | x
CCOc1ccc2c(=O)c(Oc3ccccc3)c(C)oc2c1 | 139* | -16 | -4 | -8 | 0 | 3 | -6 | -10 | x
OCCN(CCO)CC(O)Cn1c2ccccc2c2ccccc21 (centres undefined) | 61* | -4 | -6 | -2 | 4 | 5 | 9 | 7 | x
COCC(=O)Nc1nnc(-c2ccc(C(C)(C)C)cc2)s1 | -17 | 4 | 9 | 6 | -2 | -4 | x | x | x
CN(C)c1ccc(N/C=C/C(=O)c2ccccc2)cc1 | 64* | 10 | 4 | 39* | -4 | 3 | 13 | 11 | 6
CC(CN1C(C)CCCC1C)OC(=O)c1ccc(F)cc1 (centres undefined) | 13 | 12 | 1 | 5 | 7 | -8 | x | x | x
CCS(=O)(=O)Nc1cccc(C(=O)O)c1 | 2 | -2 | x | 3 | x | x | x | x | x
O=c1c(O)cccc2cc(O)c(O)c(O)c12 | 33* | -5 | 35* | 94* | 42* | 87* | 26 | 14 | 88*
Clc1ccc2c(N/N=C/c3ccccc3Br)ccnc2c1 | 7 | 0 | -5 | -1 | 2 | -6 | x | x | x
O=C(N/N=C/c1ccc(O)cc1)Nc1cccc2nsnc12 | 10 | -11 | 0 | 6 | 6 | 5 | x | x | x
O=C(O)CC(C(=O)O)N1C(=O)/C(=C/c2ccc(-c3nc4ccccc4s3)o2)SC1=S (centres undefined) | 59* | 21 | 7 | 65* | 18 | 34* | 64* | -3 | 42*
COc1ccc(S(=O)(=O)N2CCC(C(=O)Oc3ccc(C)cc3)CC2)cc1OC | -5 | 5 | -1 | 2 | -2 | 0 | x | x | x
CS(=O)(=O)Oc1ccc(/C=N/NC(=O)c2ccncc2)cc1 | 17 | 6 | 2 | 0 | -9 | 5 | x | x | x
Cc1nn(-c2cccc(C(F)(F)F)c2)c(Cl)c1/C=N/Nc1cccc(C(=O)O)c1 | 15 | -4 | 6 | 35* | 6 | -1 | x | x | 35*
SMILES | ZTA DNA inh | EBNA-1 inh | PAFAH1B2 FP inh | pPAFAH FP inh | PAFAH1B3 FP inh | PAFAH2 inh | Zta DNA confirm | EBNA1 counter | pPAFAH confirm
CCOCCCNC(=O)c1ccc(N2CCCC2)c(NS(=O)(=O)c2ccc(C)cc2)c1 | -10 | 6 | 4 | 52* | 3 | 3 | x | x | 3
Cc1coc2c1C(=O)C(=O)c1c-2ccc2c1CCCC2(C)C | -11 | 8 | 27* | 56* | 7 | 76* | x | x | 70*
O=C1CS(=O)(=O)N(Cc2cccc(F)c2)c2ccc(Br)cc21 | -17 | x | 3 | 1 | -1 | -5 | x | x | x
COc1ccc(N2CCN(C(=O)CSc3ccccc3)CC2)cc1 | -14 | -10 | 0 | 14 | 8 | -2 | x | x | x
CC(C)(C)c1ccc(C(=O)Nc2sc3c(c2C(=O)O)CCC3)cc1 | 4 | -3 | 47* | 37* | 10 | 14 | x | x | 41*
Oc1cccc(C=NCc2ccccc2)c1 | -9 | -7 | -3 | 0 | 7 | -4 | x | x | x
CCCCCCCCCC[N+](C)(C)CC/C=C1/c2ccccc2Sc2ccc(Cl)cc21 | 34* | 8 | 2 | 20 | 8 | -6 | 6 | -6 | x
Cc1ccc(NS(=O)(=O)c2csc(C(N)=O)c2)c(C)c1 | -17 | -5 | 7 | 36* | 6 | -3 | x | x | 19
CC(C)C(C)NC(=O)CSc1nnc(-c2c[nH]c3ccccc23)o1 (centres undefined) | 4 | 0 | -1 | 7 | 5 | 4 | x | x | x
O=c1oc2cc(OCc3ccc(F)cc3F)ccc2cc1-c1ccc2ccccc2n1 | 8 | 9 | x | 3 | x | x | x | x | x
Cc1ccccc1S(=O)(=O)Cc1ccc(C(=O)NCCCN2CCN(C)CC2)o1 | 3 | -2 | -1 | 3 | 7 | -4 | x | x | x
CCCCCCCCCCC[N+](C)(C)CC/C=C1/c2ccccc2Sc2ccc(Cl)cc21 | 40* | 3 | 5 | 23 | 6 | 4 | 0 | -6 | x
COc1cccc2c1C(=O)c1c(O)c3c(c(O)c1C2=O)C[C@@](O)(C(=O)CO)C[C@@H]3O[C@H]1C[C@H](N)[C@@H](O)[C@H](C)O1 | 72* | 20 | 51* | 60* | 43* | 55* | 106* | 12 | 45*
C#CCOCCOCCOCCNc1nc(N2CCN(C(=O)C([C@@H](C)CC)n3cc(C(N)CC(C)C)nn3)CC2)nc(N2CCN(C(=O)[C@H](CCC(=O)O)n3cc(C(N)[C@H](C)CC)nn3)CC2)n1 (some centres undefined) | 58* | 16 | 5 | 5 | 5 | 1 | 12 | -1 | x
COc1cc(/C=N/Nc2ccccc2[N+](=O)[O-])cc(OC)c1O | 1 | -20 | 0 | 21 | 6 | 2 | x | x | x
O=C(O)/C=C/c1ccc(-n2ccnc2)cc1 | -2 | 7 | 5 | 0 | 11 | -7 | x | x | x
COc1cc(CNCCc2c[nH]c3ccccc23)ccc1OCc1ccc(F)cc1 | 35* | 9 | -1 | 8 | -4 | -1 | 13 | -5 | x
